Tau fluor counter = counter-screen for tau fibril formation inhibitors. tau K18 P301L Alexa594 fluorescence, heparin fibrillization. 280,000 compounds, 0.93% hits. Potency, µM (doses to about 57.7 µM), for inactives: at the top dose activity change, negative = decrease; also: nearly all actives have a fitted effect of over 55% in size
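Human tau K18 P301L (15 uM unlabeled, 0.24 uM Alexa 594-labeled) in 100 mM sodium acetate pH 7 with 20 uM heparin, 6 hr at 37 C. ThT 30 uM added, 1 hr ambient; Alexa 594 FP and total fluorescence read at 555/632 nm.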
Tau fibril ThT = tau fibrillization inhibition (ThT binding). Potency, µM (doses to about 57.4 µM), without a hit: at the highest dose activity, negative = inhibition, most hits filed as inhibitors. 270,000 compounds, 2.1% hits. P10636. recombinant tau K18 P301L, heparin-induced fibrillization, ThT fluorescence; also: nearly all actives have a fitted effect of over 55% in size
Target sequence (P10636 561-689 P618L limits assumed): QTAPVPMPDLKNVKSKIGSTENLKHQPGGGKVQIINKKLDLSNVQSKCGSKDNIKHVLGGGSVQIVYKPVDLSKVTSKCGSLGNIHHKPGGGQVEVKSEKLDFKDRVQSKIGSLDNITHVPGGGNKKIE
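Using a mix of unlabeled (15 uM) and Alexa 594-labeled (0.24 uM) tau K18 P301L, heparin-triggered fibrillization over 6 hr at 37 C was scored by ThT fluorescence.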
RGS12 GoLoco inh = RGS12 GoLoco-Gai1 interaction inhibition | AID 880 | Potency, µM (titrated, usually from 61.6 µM), inactives show at the top dose activity, negative = inhibition, most hits filed as inhibitors | P63096 | 230,000 compounds, 0.44% hits | Gai1:RGS12 GoLoco peptide FP, rhodamine, 10 min; active = well fitted inhibition curve with a large enough effect, not every such curve was filed as active; inactive = no such curve, though single readings can be large or run the other way; also: nearly all actives have a fitted effect of over 30% in size
Target sequence (P63096 whole entry, looked up): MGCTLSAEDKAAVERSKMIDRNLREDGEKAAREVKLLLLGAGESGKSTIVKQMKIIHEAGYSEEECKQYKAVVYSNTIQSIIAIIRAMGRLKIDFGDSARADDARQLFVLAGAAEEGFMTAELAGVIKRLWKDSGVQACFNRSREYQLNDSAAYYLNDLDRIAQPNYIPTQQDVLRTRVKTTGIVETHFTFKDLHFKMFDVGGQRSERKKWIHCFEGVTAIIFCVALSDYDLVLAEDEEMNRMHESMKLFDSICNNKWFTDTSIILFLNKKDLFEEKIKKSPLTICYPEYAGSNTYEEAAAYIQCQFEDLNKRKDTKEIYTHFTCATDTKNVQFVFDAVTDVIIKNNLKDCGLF
Tau fibril FP = tau fibrillization inhibition (FP) | Potency, µM (highest dose often 57.7 µM), inactives show top-dose activity, negative = inhibition, usual class: inhibitors | P10636 | K18 P301L tau heparin fibrillization, Alexa594 FP, 6 h | 280,000 compounds, 0.39% hits; also: nearly all actives have a fitted effect of over 55% in size
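Human K18 P301L fragment (15 uM unlabeled plus 0.24 uM Alexa 594-labeled) in 100 mM sodium acetate pH 7 with compound, aggregation induced by 20 uM heparin for 6 hr at 37 C. ThT (30 uM) added for 1 hr, then Alexa 594 FP read.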
TR SRC2 fluor cs = counter-screen for TRb-SRC2 inhibitors: fluorescence interference; Potency, µM (series often up to 106 µM), without a hit: at the highest dose fluorescence change, negative = quenching; 280,000 compounds, 0.29% hits; TRb/SRC2 Texas Red total fluorescence interference; active = well fitted curve in either direction with a large enough effect; inconclusive = small, poorly fitted or top-dose-only effect
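Human TRβ ligand-binding domain (0.6 uM) and Texas Red SRC2 peptide (20 nM) in Tris buffer with 1 uM T3 and 5% DMSO were incubated with pinned compound for 5 hr at ambient temperature. Total fluorescence was computed as S + 2P (555/632 nm).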
TRb SRC2 PPI = inhibitors of human thyroid hormone receptor beta-SRC2 interaction | 280,000 compounds, 0.065% hits | Potency, µM (highest dose often 106 µM), for the others: at the top dose activity change, negative = inhibition, most hits filed as inhibitors | AID 1469 | TRbeta-SRC2 peptide binding, fluorescence polarization; receptor liganded with 1 µM T3 | P10828;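 also: plate controls were bound peptide for no effect and peptide without receptor for full effect; nearly all actives have a fitted effect of over 50% in size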
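Fluorescence polarization of 20 nM Texas Red SRC2 peptide (20-aa NR interaction domain) bound to 0.6 uM human TRb ligand-binding domain, with 1 uM T3, after 5 hr at ambient temperature; inhibition seen as decreased polarization.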
* = called active by the depositor; ? = inconclusive; . = not tested or not shown; ! = repeats disagree; [ ] = another dose, or the depositor's remark. Shown are actives, neighbours in structure and some others; about 3.2% of the full set was active somewhere. Unless noted, calls follow the shape of the dose curve; as a rule, active = well fitted curve in the direction sought with a large enough effect; inconclusive = small, poorly fitted or top-dose-only effect, or another doubt; inactive = no such curve, though single readings can be large; an effect the other way counts as inactive or inconclusive. Unless noted, % is scaled to controls: 0 for no effect and ±100 for the full control effect; potency is read from the fitted curve at half-maximal effect.

SMILES	Tau fluor counter	Tau fibril ThT	RGS12 GoLoco inh	Tau fibril FP	TR SRC2 fluor cs	TRb SRC2 PPI
CC(=O)CC(=O)Nc1ccc(C)cc1C	.	.	.	.	-10%[201 µM]	5%[201 µM]
COc1ccc(-c2nc3ccc([N+](=O)[O-])cc3[nH]2)cc1	?	11µM*	15%	-3%	-1%	6%
NOCc1ccccc1	.	.	.	.	-9%	-5%
CC(C)c1ccccc1S(=O)c1ccccc1C(C)(C)O (configuration not stated)	.	.	1%[14.2 µM]	.	.	.
COc1ccc(NC(=S)NC(NC(=O)CCl)C(Cl)(Cl)Cl)c([N+](=O)[O-])c1 (configuration not stated)	?	16µM*	-8%	-11%	-4%	-5%
CCOc1ccc(/C=C/C(=O)Nc2sc3c(c2C(=O)OC)C(C(=O)OC)CC3)cc1 (configuration not stated)	?	3.2µM*	.	?	-23%	3%
Cc1ccc(CCNC(=O)c2c[nH]c3ccc(S(=O)(=O)Nc4cccc(C(F)(F)F)c4)cc3c2=O)cc1	?	?	.	7.9µM*	-1%	0%
Nn1cnc2c(c1=O)C1(CCCCC1)Cc1ccccc1-2	-12%	-4%	5%	6%	0%	6%
CC/C(=N/Nc1ccccc1C)c1cnnc(SC)n1	-20%	3.5µM*	-4%	?	-1%	4%
COc1ccc(Br)cc1CNCc1c(C(=O)O)c(C)n(Cc2ccccc2C)c1C	-1%	-10%	.	-1%	0%	1%
O=C(O)c1ccc(N/N=C/c2ccc(-c3cccc(Cl)c3)o2)cc1	20µM*[quencher]	.	10%	3%	-8%	-6%
CNCc1ccccc1Sc1cc(O)ccc1O	18µM*[quencher]	18µM*	4.5µM*	32µM*	-5%	-7%
COc1cc(-c2nc3sccn3c2Nc2c(C)cccc2C)ccc1O	?	16µM*	.	22µM*	0.004µM*[quencher]	-5%
Cc1nccc(-c2cccc(N/N=C(\C#N)C(=O)c3ccccc3)c2)n1	?	8.9µM*	2%	3%	-8%	5%
CCC(CC)C(=O)Nc1cccc(-c2nc3ccccc3s2)c1	?	-17%	.	?	5%	-5%
COc1cccc(C(=O)NCCSc2c(-c3ccc(F)cc3)[nH]c3ccccc23)c1OC	5µM*[quencher]	-13%	.	-8%	-4%	9%
Cc1[nH]c2ccccc2c1/C=N/n1cnnc1	3%	-1%	8%	1%	-4%	-10%
Cc1cc(=O)[nH]c2c(N=Nc3ccc(O)cc3)c(N)nn12	-26%	8.9µM*	17%	10%	-20%[53 µM]	8%[53 µM]
COc1ccc(-c2[nH]c(-c3ccc(F)cc3)nc2SCC(=O)NC2CCCC2)cc1	-3%	8%	247%	5%	-2%	2%
Nc1ccc(N=Nc2ccccc2)c2ccccc12	13µM*[quencher]	7.1µM*	13%	?	0%	7%
O=C(O)c1ccc2nc(-c3ccccc3)c(-c3ccccc3)nc2c1	0%	-2%	1%	-1%	-2%	-2%
CN=c1scc(C)n1/N=C/c1ccc(O)cc1O	?	16µM*	11%	11%	-15%	-9%
COc1cc(O)cc(O)c1C(=O)/C=C/c1ccccc1	-19%	?	6%	-6%	-3%	8%
C/C(=N\NC(=O)c1cc2ccccc2cc1O)c1cc2ccccc2o1	?	3.5µM*	25µM*	6%	40µM*[quencher]	?
COc1ccccc1-c1noc(-c2ccc(NCCc3ccccc3)c([N+](=O)[O-])c2)n1	3%	2%	.	2%	-2%	-3%
SMILES	Tau fluor counter	Tau fibril ThT	RGS12 GoLoco inh	Tau fibril FP	TR SRC2 fluor cs	TRb SRC2 PPI
O=C(O)COc1ccc(/C=C/c2nc3ccc([N+](=O)[O-])cc3s2)cc1	-24%	2µM*	9%	-11%	0%	10%
CN(C)S(=O)(=O)c1ccc(C(=O)Nc2nc3ccccc3[nH]2)cc1	0%	5%	6%	3%	2%	5%
CCCC1N=C2c3ccccc3N=C(SCC(=O)NCCc3ccc(Cl)cc3)N2C1=O (configuration not stated)	-10%	-7%	.	-1%	0%	7%
O=C1/C(=C/Nc2cccc([N+](=O)[O-])c2)CCc2ccccc21	?	14µM*	-9%	9%	-2%	-16%
Cc1ccsc1/C=C/C1=Cc2c(sc(NC(=O)CSc3n[nH]c(N)n3)c2C#N)C(C)(C)C1	?	16µM*	236%	-13%	-5%	24%
C=CCN1C(=O)/C(=C/c2ccc(OC(C)=O)c(OCC)c2[N+](=O)[O-])SC1=S	0%	4%	46%	1%	0%	4%
COC(=O)CCC(=O)OC1(C)C(=O)C2=CN(CCCOC(C)C)C(c3ccc(OC)cc3)=CC2=C(Br)C1=O (configuration not stated)	-16%	16µM*	24%	?	9%	5%
S=C(NCc1ccccc1)NNc1nc2ccccc2[nH]1	?	28µM*	18%	?	-2%	3%
C=C(C)C(=O)OCCCCCCCCCCCC	.	.	.	.	-2%[201 µM]	-2%[201 µM]
N#Cc1ccc(C(=O)Nc2ccc3c(c2)N(C2CCCC2)C(=O)c2ccccc2S3)cc1	?	3%	.	?	-2%	-11%
CCCOc1ccc(NC(=O)CC2C(=O)N(c3ccc(C)cc3)C(=O)N2C(C)C)cc1 (configuration not stated)	-15%	5%	.	-1%	1%	2%
CCOC(=O)C1=C(C)N(c2ccc(C)cc2)C(=O)/C1=C\c1ccc(O)c(OC)c1	?	25µM*	-27%	?	-9%	3%
COc1ccc(N=N/C(=C\O)C(=O)c2ccco2)cc1	?	8.9µM*	8%	4%	-5%	-6%
CN(C)S(=O)(=O)c1cccc(-n2sc3ccccc3c2=O)c1	-22%	?	14µM*	?	-4%	-6%
c1ccc2c(c1)[nH]c1c(N3CCCC3)ncnc12	-3%	-20%	-19%	13%	-4%	-5%
O=C(N/N=C/c1ccc(-c2ccc([N+](=O)[O-])cc2)o1)C(O)c1ccccc1 (configuration not stated)	?	16µM*	11%	6%	-7%	-13%
